Source: PubChem BioAssay (NCATS)
Inconclusive results are not listed. Where a call stands in place of a potency, no number is given. Active and inactive are the calls of the source. The call rests on the fitted dose curve; in most records, active means well fitted curve in the direction sought with a large enough effect; inconclusive means small, poorly fitted or top-dose-only effect, or another doubt; inactive means no such curve, though single readings can be large; an effect the other way counts as inactive or inconclusive.

Test: qHTS of pediatric cancer cell lines to identify multiple opportunities for drug repurposing: Primary screen for OHS-50 cells (AID 1347103); further: nearly all actives have a fitted effect of over 40% in size
Details: OHS-50 osteosarcoma viability, CellTiter-Glo luminescence, 48 h; series mostly up to 57.3 µM
In short: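 Cells (500-1,000/well) rested 5 h, then received compounds for 48 h; metabolically active cells were measured by CellTiter-Glo luminescence. Final concentrations spanned up to 46 µM (MIPE, 11-point) or 0.59 nM-46 µM (NPC, 8-point) in primary screens, 11-point in follow-ups.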

SMILES | Potency
O=C(O)C(Cc1cc(I)c(O)c(I)c1)c1ccccc1 (stereo unspecified) | inactive
CC(C)(C)NCC(O)COc1cccc2c1C[C@H](O)[C@H](O)C2 (stereo partly specified) | inactive
Cc1nc(-c2ccc(Cl)cc2)oc1COC(C)(C)C(=O)O | inactive
C[N+]1(C)CCC(=C(c2ccccc2)c2ccccc2)CC1 | inactive

Test: qHTS of pediatric cancer cell lines to identify multiple opportunities for drug repurposing: Primary screen for RD cells (AID 1347104); further: nearly all actives have a fitted effect of over 55% in size; further: potency means the concentration at half of the fitted maximal effect
Details: RD rhabdomyosarcoma viability, CellTiter-Glo luminescence, 48 h; series mostly up to 46 µM
In short: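 Cells seeded at 500-1,000 cells/well in growth media, rested 5 hours at 37 degrees C, 5% CO2, then dosed; MIPE compounds at 11-point (from 0.78 nM) and NPC at 8-point (from 0.59 nM) final concentrations. Viability by CellTiter-Glo luminescence after 48 hours.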

SMILES | Potency
C[N+]1(CC2COC(c3ccccc3)(C3CCCCC3)O2)CCCCC1 (stereo unspecified) | inactive
C=C[C@H]1CN2CC[C@H]1C[C@H]2[C@H](O)c1ccnc2ccc(OC)cc12 | inactive
CN(C)C(=O)Nc1ccc(Cl)c(Cl)c1 | inactive
C[C@@H](O)[C@H]1C(=O)N2C(C(=O)O)=C(S[C@@H]3CN[C@H](CNS(N)(=O)=O)C3)[C@H](C)[C@H]12 | inactive
CCOCCn1c(N2CCCN(C)CC2)nc2ccccc21 | inactive
N#C/C(=C1\SCC(c2ccccc2Cl)S1)n1ccnc1 (stereo unspecified) | inactive
CCCCC(CC)COC(=O)c1ccc(N(C)C)cc1 (stereo unspecified) | inactive
N#CCC(=O)NN | inactive
Cc1cc(NS(=O)(=O)c2ccc(N)cc2)nc(C)n1 | inactive
COc1cc(N)c(Cl)cc1C(=O)NC1CCN(Cc2ccccc2)CC1 | inactive
CCCCN=C(N)N=C(N)N | inactive
CC(C)Cc1ccc(CC(=O)O)cc1 | inactive
Oc1c(Cl)cc(Cl)c(Cl)c1Cc1c(O)c(Cl)cc(Cl)c1Cl | 11.9 µM (active)
CCN(CC)CCOc1ccccc1C(=O)CCc1ccccc1 | inactive
CC(=O)Nc1ccc(S(=O)(=O)Nc2ccc([N+](=O)[O-])cc2)cc1 | inactive
Cc1c[nH]c2ccccc12 | inactive
CCCCCCCCOc1ccc(C(=O)c2ccccc2)c(O)c1 | inactive
